High-throughput results from PubChem BioAssay.
The list is not random: actives were taken first. Their share in the collection is about 1.6%.
E-sel TNF inh = E-selectin induction blockers in HUVEC – imaging, immunofluorescence, high content, primary screen | HUVEC TNFa-induced E-selectin immunofluorescence | inhibition, % at 2 µM | 0.71% of 120,000 active | AID 1246, 2008;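 active = inhibition above the batch mean plus 3 SD, and confirmed as a hit on visual image review, cut at about 43% in these data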
F-actin modifier = modifiers of F-actin cytoskeleton organization, primary screen, imaging, HUVEC, phalloidin staining, high-content imaging; HUVEC TNFa F-actin phalloidin imaging; 0.18% of 91,000 active; inhibition, % at 2 µM;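 active = inhibition above the batch mean plus 3 SD and confirmed as a hit by visual image inspection, cut at about 30% in these data, passing the limit was not always enough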
TNFa cytotox = cytotoxicity in TNFa-stimulated HUVEC, primary screen, cytotoxicity control for VCAM1 expression modulator project, imaging, Hoechst nuclei count. HUVEC TNFalpha-stimulated, Hoechst cell count. cell count reduction, % at 2 µM. 0.17% of 93,000 active. AID 848, 2007;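 active = cell count reduction exceeding the screen mean by over 5 SD, scaled to untreated wells per plate, cut at about 78% in these data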;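 note: cells counted after 24 h of TNF alpha exposure following the 1 h pretreatment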
Phagocytosis inh = inhibitors of macrophage phagocytosis, primary screen, imaging, J774A.1 cells, IgG beads | J774A.1 macrophage IgG-bead phagocytosis | inhibition, % at 5 µM | 0.07% of 110,000 active;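 active = inhibition above the mean of the plate negative controls plus 5 SD, cut at about 13% in these data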;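 note: phagocytic index as fraction of beads internalized from green versus red external bead signal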
VCAM1 TNFa inh = inhibitors of TNFa-induced VCAM1 expression, primary screen, imaging, HUVEC, TNFa stimulus, immunofluorescence; HUVEC TNFa-induced VCAM-1 immunofluorescence, high-content imaging; inhibition, % at 2 µM; 0.48% of 95,000 active;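 active = inhibition above the batch mean plus 3 SD, with images confirmed as a hit by eye, cut at about 37% in these data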
INS promoter inh = inhibitors of insulin promoter-driven GFP, primary screen, imaging, TRM-6 cells (human fetal islet line), eGFP reporter, cell count. inhibition, % at 2 µM. 0.9% of 130,000 active. reporter expression induced with tamoxifen;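 active = inhibition above the mean plus 3 SD, with well images judged a real hit on visual review, cut at about 60% in these data, passing the limit was not always enough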
Of the large screens only hits and unclear results are named; the others gave an inactive call.

Cc1ccccc1-n1c(C)nnc1SCC(=O)N1CC(=O)Nc2ccccc21	none (no result: F-actin modifier, TNFa cytotox, VCAM1 TNFa inh)
CSc1nc2nccc(-c3ccc(-c4ccccc4)cc3)n2n1	none
CCOC(=O)c1c(C)nc2ccc(C)cn12	none
CC1CC(=O)Nc2ccccc2S1(=O)=O (centres undefined)	E-sel TNF inh 84.4 (no result: F-actin modifier, TNFa cytotox, VCAM1 TNFa inh, INS promoter inh)
Cc1ccc(-c2csc3ncnc(NCCN4CCOCC4)c23)cc1	none
COc1ccc2c(c1)SC1=NCCS(=O)(=O)N12	TNFa cytotox 79.6 (no result: E-sel TNF inh, INS promoter inh)
CCSc1nc2ccccc2n1C(=O)c1ccc(S(=O)(=O)N2CCCCC2)cc1	INS promoter inh 82 (no result: Phagocytosis inh)
COc1ccc(NC(=O)c2cc3c(Cl)nc4ccccc4c3s2)c(OC)c1	E-sel TNF inh 63 (no result: F-actin modifier, TNFa cytotox, VCAM1 TNFa inh)
COc1ccc(-n2c(COc3ccccc3)nnc2SCC(N)=O)cc1	E-sel TNF inh 81
c1ccc(Oc2ccc(-c3ccnc4nc(N5CCN(c6ccccc6)CC5)nn34)cc2)cc1	E-sel TNF inh 52.9 (no result: Phagocytosis inh)
CCCCC(=O)NC(c1ccc([N+](=O)[O-])cc1)c1c(O)ccc2ccccc12 (centres undefined)	none (no result: F-actin modifier, TNFa cytotox, VCAM1 TNFa inh)
Cc1sc2nc(-c3cccnc3)nc(Cl)c2c1-c1ccccc1	none (no result: E-sel TNF inh, F-actin modifier, TNFa cytotox, VCAM1 TNFa inh)
O=C(COc1ccc(Br)cc1)NCc1ccccn1	none (no result: F-actin modifier)
O=C(CCSc1ccccc1)NCC1CCCO1 (centres undefined)	none
CCC(=O)NC(c1ccc([N+](=O)[O-])cc1)c1c(O)ccc2ccccc12 (centres undefined)	E-sel TNF inh 100
CN=c1sc2ccccc2n1CC(O)COc1ccccc1 (centres undefined)	VCAM1 TNFa inh 75 (no result: E-sel TNF inh, INS promoter inh)
O=C(NC(=S)NC1CCS(=O)(=O)C1)c1cccs1 (centres undefined)	none (no result: E-sel TNF inh, F-actin modifier, TNFa cytotox, VCAM1 TNFa inh)
O=C(COC(=O)c1cc(=O)[nH]c(=O)[nH]1)Nc1cccc(S(=O)(=O)N2CCCCC2)c1	none (no result: E-sel TNF inh, F-actin modifier, TNFa cytotox, Phagocytosis inh, VCAM1 TNFa inh)
CC1=NN(C(=O)c2csc(C(C)C)c2)C(O)(C(F)(F)F)C1 (centres undefined)	none (no result: E-sel TNF inh, F-actin modifier, TNFa cytotox, VCAM1 TNFa inh)
c1ccc(-c2csc3ncnc(NCCN4CCOCC4)c23)cc1	INS promoter inh 81
COc1ccc(-c2cc(C(=O)Nc3cnn(Cc4ccccc4C)c3)no2)cc1OC	E-sel TNF inh 77.7 (no result: Phagocytosis inh)
Cc1nn(-c2ccccc2)c(Cl)c1C(=O)Nc1nnc(C2CCCCC2)s1	none (no result: Phagocytosis inh)
CCOC(=O)N1CCN(C(=S)NC(=O)c2cncc(Br)c2)CC1	E-sel TNF inh 89 (no result: F-actin modifier, TNFa cytotox, VCAM1 TNFa inh)
Cc1cccc(CN2CCN(c3ccccn3)CC2)c1	none (no result: Phagocytosis inh)
CC(=O)c1c(C)oc2ccc(N(C(C)=O)S(=O)(=O)c3ccc(Cl)c([N+](=O)[O-])c3)cc12	VCAM1 TNFa inh 88 (no result: INS promoter inh)
COc1ccc(C)cc1-n1nc2ccccc2n1	none (no result: E-sel TNF inh, F-actin modifier, TNFa cytotox, Phagocytosis inh, VCAM1 TNFa inh)
CCCc1cc(=O)[nH]c(SCC(=O)Nc2nonc2N)n1	VCAM1 TNFa inh 86 (no result: INS promoter inh)
CC(=O)Nc1ccc(S(=O)(=O)NC2(C(F)(F)F)C(=O)Nc3c2c(=O)n(C)c(=O)n3C)cc1 (centres undefined)	none
CCOc1ccccc1-n1c(SCC(=O)Nc2ccc(CC)cc2)nc2n[nH]c(C)c2c1=N	none
O=C(NCc1ccc2c(c1)OCO2)c1ccc(CN2CCOCC2)cc1	INS promoter inh 89
Clc1cccc(CN2CCCCCCC2)c1Cl	none (no result: F-actin modifier, TNFa cytotox, VCAM1 TNFa inh, INS promoter inh)
COc1cc(C(=O)NC(=S)Nc2ccc3c(c2)C(=O)N(C)C3=O)cc(OC)c1OC	none (no result: E-sel TNF inh, F-actin modifier, TNFa cytotox, VCAM1 TNFa inh, INS promoter inh)
COC(=O)c1ccc2c(=O)n(-c3ccccc3F)c(=S)[nH]c2c1	INS promoter inh 100 (no result: E-sel TNF inh, F-actin modifier, TNFa cytotox, Phagocytosis inh, VCAM1 TNFa inh)
COc1ccc(CC(=O)NC(C)c2nnc(SCC(=O)Nc3cc(C)ccc3OC)n2C)cc1 (centres undefined)	none (no result: E-sel TNF inh, F-actin modifier, TNFa cytotox, Phagocytosis inh, VCAM1 TNFa inh)
CC(C)C[C@@H]1NC(=O)[C@H](C(C)C)NC(=O)c2cc([N+](=O)[O-])cc(I)c2OCC[C@@H](C(N)=O)NC1=O	none (no result: F-actin modifier, TNFa cytotox, Phagocytosis inh, VCAM1 TNFa inh)
CCn1c(SCC(=O)NC(C)(C)C)nnc1-c1ccccn1	none
Cc1cc(C)n(CCN(C)c2nc3nonc3nc2NC2CC2)n1	none (no result: F-actin modifier, TNFa cytotox, Phagocytosis inh, VCAM1 TNFa inh)
Cc1cccc2cc(C#N)c(SCC(=O)N3CC(=O)Nc4ccccc43)nc12	VCAM1 TNFa inh 94 (no result: Phagocytosis inh)
CCCCCc1nc2ccccc2c(=O)n1NC(=O)c1c(O)c2cccc3c2n(c1=O)CCC3	E-sel TNF inh 71.5 (no result: Phagocytosis inh)
O=c1c2ccccc2n2c(-c3cccc(F)c3)nnc2n1Cc1ccccc1	E-sel TNF inh 74 (no result: F-actin modifier, TNFa cytotox, VCAM1 TNFa inh, INS promoter inh)
O=C(Nc1nnc(C2CC2)s1)c1cc(-c2ccccc2)nn1-c1ccccc1	E-sel TNF inh 97.3 (no result: F-actin modifier, TNFa cytotox, VCAM1 TNFa inh)
